Inconclusive results are not listed. The source made the active and inactive calls. Unless noted, calls follow the shape of the dose curve; as a rule, active = well fitted curve in the direction sought with a large enough effect; inconclusive = small, poorly fitted or top-dose-only effect, or another doubt; inactive = no such curve, though single readings can be large; an effect the other way counts as inactive or inconclusive.
Legend:
[1] = molecular target: Lysosomal acid glucosylceramidase (Homo sapiens) (UniProt P04062); assay: Glucocerebrosidase-p2 (AID 348; in the data active = potency below about 10 µM; also: potency is read from the fitted curve at half-maximal effect); settings: purified GBA, blue fluorogenic substrate, 40 min
Lysosomal acid glucosylceramidase (Homo sapiens), sequence (P04062 whole entry, looked up): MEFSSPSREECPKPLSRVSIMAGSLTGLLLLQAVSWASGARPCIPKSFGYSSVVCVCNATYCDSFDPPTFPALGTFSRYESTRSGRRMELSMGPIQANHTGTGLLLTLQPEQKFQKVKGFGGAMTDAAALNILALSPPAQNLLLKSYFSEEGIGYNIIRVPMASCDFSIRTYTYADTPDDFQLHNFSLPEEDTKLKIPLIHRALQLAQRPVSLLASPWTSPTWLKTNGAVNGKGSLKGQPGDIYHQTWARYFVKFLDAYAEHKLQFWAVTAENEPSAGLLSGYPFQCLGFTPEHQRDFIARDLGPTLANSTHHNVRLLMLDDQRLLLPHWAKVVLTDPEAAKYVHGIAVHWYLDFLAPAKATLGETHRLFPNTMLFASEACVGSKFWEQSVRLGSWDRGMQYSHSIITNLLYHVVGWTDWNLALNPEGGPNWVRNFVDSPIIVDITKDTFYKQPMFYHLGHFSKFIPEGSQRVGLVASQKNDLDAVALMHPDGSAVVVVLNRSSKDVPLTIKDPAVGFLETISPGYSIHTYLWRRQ
How it was run: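 Normal human glucocerebrosidase (0.2 nM) with blue fluorogenic substrate (80 uM final) in citrate/phosphate pH 5.9 with 10mM sodium taurocholate, 0.01% tween-20; 40 min RT, NaOH/glycine stop; fluorescence Ex 365/Em 440; AC50 from a titration from 0.6 nM upwards.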

[2] = AP1 Signaling Pathway (AID 357; active = well fitted curve in either direction with a large enough effect, not every such curve was filed as active; also: % is scaled to controls: 0 for no effect and ±100 for the full control effect); settings: ME-180 AP-1-bla reporter, EGF-induced, beta-lactamase ratio, 5 h; at 7.69 µM (top of the series) unless noted
How it was run: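 Titration-series screen for positive or negative modulators of EC50 EGF-induced signaling in ME-180 cells carrying an AP-1-driven beta-lactamase reporter. After 5 hours at 37 degrees Celsius, CCF4 460nm/530nm emission ratio gave %Activity; AC50 values derived.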

[3] = NFAT Signaling Pathway (AID 444; active = well fitted curve in either direction with a large enough effect, not every such curve was filed as active;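 also: carbachol stimulus at about its EC50 of 1 µM final; % is scaled to controls: 0 for no effect and ±100 for the full control effect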); settings: Jurkat NFAT-bla M1, carbachol, beta-lactamase ratio, 5 h; at 7.69 µM (top of the series) unless noted
How it was run: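 Jurkat cells carrying an NFAT-driven β-lactamase reporter and co-transfected muscarinic M1 receptor were treated with compound plus carbachol (1 uM final, an EC50 level) for 5 h at 37 °C. CCF4 loading followed for 1 h at RT; 460/530 nm ratio gave %activity.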

[4] = Stat Signaling Pathway (AID 446; active = well fitted curve in either direction with a large enough effect, not every such curve was filed as active;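 also: ME-180 cervical cancer cells given 40 pM IL-6 alongside compound; SIE-controlled beta-lactamase reporter measured as 460/530 nm FRET emission ratio; % is scaled to controls: 0 for no effect and ±100 for the full control effect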); settings: ME-180 SIE beta-lactamase reporter, IL-6 stimulated, 5 h; at 7.69 µM (top of the series) unless noted
How it was run: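 Normalization used AC90 stimulation (300 pM IL-6) and AC90 inhibition (125 nM pan-JAK inhibitor at 40 pM IL-6). The underlying signal is SIE-driven beta-lactamase in ME-180 cells after 5 h IL-6 exposure with compound.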

[5] = molecular target: Mitogen-activated protein kinase 10 (Mus musculus) (UniProt Q61831); assay: JNK3 AlphaScreen Assay (AID 530; active = well fitted curve in either direction with a large enough effect, not every such curve was filed as active;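 also: kinase came from lysate of stimulated human HepG2 cells; signal reports phosphorylation of biotinylated GST-cJun 1-79 at Ser73 with 10 µM ATP; % is scaled to controls: 0 for no effect and ±100 for the full control effect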); settings: JNK3 lysate, c-Jun phosphorylation; series mostly up to 11.4 µM
How it was run: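 Phosphorylation of biotinylated GST-cJun(1-79) at Ser73 is measured by AlphaScreen proximity luminescence. Enzyme is JNK3 in HepG2 lysates activated with interleukin-1beta and tumor necrosis factor alpha; ATP is 10 uM final.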

[6] = molecular target: 3',5'-cyclic-AMP phosphodiesterase 4B (Homo sapiens) (UniProt Q07343); assay: qHTS Assay for Inhibitors of PDE-IV (AID 607; active = well fitted activation curve with a large enough effect in the main read-out, with a control signal flat, not every such curve was filed as active; also: % of control where 0% means no effect); settings: HEK293 ACTOne CNG channel cells, membrane potential fluorescence; series mostly up to 22.9 µM
3',5'-cyclic-AMP phosphodiesterase 4B (Homo sapiens), sequence (Q07343 whole entry, looked up): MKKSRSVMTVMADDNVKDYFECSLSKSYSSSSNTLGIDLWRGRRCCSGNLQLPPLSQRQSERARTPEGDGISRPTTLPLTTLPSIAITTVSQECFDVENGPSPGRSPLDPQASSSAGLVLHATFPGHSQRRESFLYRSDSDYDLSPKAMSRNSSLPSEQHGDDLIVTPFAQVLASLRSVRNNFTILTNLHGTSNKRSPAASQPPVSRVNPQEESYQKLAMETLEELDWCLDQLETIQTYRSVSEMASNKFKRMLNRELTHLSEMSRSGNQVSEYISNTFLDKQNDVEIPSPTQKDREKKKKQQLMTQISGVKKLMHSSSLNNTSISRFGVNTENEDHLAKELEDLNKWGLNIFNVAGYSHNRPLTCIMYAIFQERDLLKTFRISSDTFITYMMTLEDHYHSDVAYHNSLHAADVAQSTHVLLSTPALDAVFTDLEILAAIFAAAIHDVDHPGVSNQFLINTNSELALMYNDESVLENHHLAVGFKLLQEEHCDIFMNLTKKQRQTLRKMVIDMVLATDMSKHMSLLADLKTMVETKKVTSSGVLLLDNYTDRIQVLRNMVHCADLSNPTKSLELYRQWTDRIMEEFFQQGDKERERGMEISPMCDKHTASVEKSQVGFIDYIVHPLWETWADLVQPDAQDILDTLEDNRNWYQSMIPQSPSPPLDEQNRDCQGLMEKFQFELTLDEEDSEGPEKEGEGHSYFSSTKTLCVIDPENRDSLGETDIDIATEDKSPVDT
How it was run: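 HEK293 ACTOne cells with CNG channel (1000/well), endogenous PDE4; membrane potential dye, compounds up to 22.9 uM final. Fluorescence Ex 535/Em 590; RO 20-1724 (100 uM final) as reference.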

[7] = qHTS Assay for Identification of Small Molecule Agonists for Hypoxia Response Element Signaling Pathway (AID 914; active = well fitted activation curve with a large enough effect in the signal ratio, with a control signal flat, not every such curve was filed as active; the % refers to the signal ratio; also: % of control where 0% means no effect); settings: ME-180 (cervical carcinoma) HRE-bla reporter, beta-lactamase ratio, CoCl2, 17 h; activation: stronger effect = higher value
How it was run: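 Read-out: CCF4 FRET ratio of 460nm to 530nm emission (excitation 405nm) after 2.5 hours at room temperature, taken from HRE-bla ME-180 cells that had been exposed to compound and EC50 CoCl2 for 17 hours.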

[8] = molecular target: ATP-dependent 6-phosphofructokinase (Trypanosoma brucei brucei) (UniProt O15648); assay: qHTS Assay to Find Inhibitors of T. brucei phosphofructokinase: hit validation (AID 492961); settings: T. brucei PFK, ADP-Glo luminescence; series mostly up to 51.4 µM
ATP-dependent 6-phosphofructokinase (Trypanosoma brucei brucei), sequence (O15648 whole entry, looked up): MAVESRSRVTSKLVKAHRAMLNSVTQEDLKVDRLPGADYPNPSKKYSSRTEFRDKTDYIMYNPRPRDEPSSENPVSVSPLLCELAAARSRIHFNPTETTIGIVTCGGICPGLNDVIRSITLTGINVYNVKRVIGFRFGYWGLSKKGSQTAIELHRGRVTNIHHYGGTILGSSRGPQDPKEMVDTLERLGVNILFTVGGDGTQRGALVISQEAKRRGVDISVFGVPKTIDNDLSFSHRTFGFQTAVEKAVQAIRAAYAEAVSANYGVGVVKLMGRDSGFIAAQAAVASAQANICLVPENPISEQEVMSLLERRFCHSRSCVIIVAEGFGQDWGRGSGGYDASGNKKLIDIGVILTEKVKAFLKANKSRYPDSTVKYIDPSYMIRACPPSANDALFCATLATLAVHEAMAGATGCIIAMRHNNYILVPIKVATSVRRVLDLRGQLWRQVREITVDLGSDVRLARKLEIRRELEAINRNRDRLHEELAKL
How it was run: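 PFK 1.25 nM, F6P 0.5 mM, ATP 0.1 mM, MgCl2 5 mM, 0.1 M TEA pH 8.0, Tween20 0.01%, BSA 0.1%; 45 min RT. ADP-Glo two-step detection, luminescence. qHTS titration; curve fitting with curve-class categorization.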

[9] = molecular target: Ubiquitin carboxyl-terminal hydrolase 1 (Homo sapiens) (UniProt O94782); assay: Inhibitors of USP1/UAF1: Pilot qHTS (AID 504865); settings: purified USP1/UAF1, Ub-rhodamine cleavage fluorescence; series mostly up to 114 µM;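 also: rhodamine fluorescence freed from ubiquitin-rhodamine substrate followed over time; top concentration of the series differs between compounds; % is scaled to controls: 0 for no effect and ±100 for the full control effect; nearly all actives have a fitted effect of over 35% in size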
Ubiquitin carboxyl-terminal hydrolase 1 (Homo sapiens), sequence (O94782 whole entry, looked up): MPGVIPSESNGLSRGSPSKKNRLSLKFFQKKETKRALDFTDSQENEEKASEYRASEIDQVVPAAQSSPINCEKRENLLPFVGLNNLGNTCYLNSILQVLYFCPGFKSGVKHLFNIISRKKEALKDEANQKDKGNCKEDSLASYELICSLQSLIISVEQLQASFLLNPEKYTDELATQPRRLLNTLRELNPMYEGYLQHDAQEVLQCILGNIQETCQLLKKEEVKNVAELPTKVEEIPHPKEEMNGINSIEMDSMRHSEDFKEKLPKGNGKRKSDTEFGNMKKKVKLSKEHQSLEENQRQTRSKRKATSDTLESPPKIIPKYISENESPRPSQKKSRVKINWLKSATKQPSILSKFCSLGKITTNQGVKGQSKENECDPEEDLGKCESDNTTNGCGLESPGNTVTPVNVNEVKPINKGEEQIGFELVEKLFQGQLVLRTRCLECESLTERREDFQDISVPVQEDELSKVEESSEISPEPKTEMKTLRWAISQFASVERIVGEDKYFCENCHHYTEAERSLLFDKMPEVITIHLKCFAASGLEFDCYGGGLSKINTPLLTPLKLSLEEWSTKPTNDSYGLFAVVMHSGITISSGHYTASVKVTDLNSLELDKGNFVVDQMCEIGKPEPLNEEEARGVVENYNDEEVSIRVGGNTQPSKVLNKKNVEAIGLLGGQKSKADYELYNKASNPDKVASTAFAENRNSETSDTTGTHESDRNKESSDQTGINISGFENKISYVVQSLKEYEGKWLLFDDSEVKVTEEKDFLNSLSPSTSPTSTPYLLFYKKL
How it was run: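 Kinetic fluorescence assay: 1nM USP1/UAF1, 15 min compound preincubation, then 150nM Ub-Rho; 480/540 nm.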

[10] = molecular target: Luciferin 4-monooxygenase (Photinus pyralis) (UniProt P08659); assay: Biochemical firefly luciferase enzyme assay for NPC (AID 624030);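 also: purified P. pyralis luciferase at 10 nM with luciferin and ATP substrate; 0% = DMSO and -100% = full luciferase inhibition by PTC124 control; nearly all actives have a fitted effect of over 70% in size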; settings: purified P. pyralis luciferase, luminescence, 5 min; series mostly up to 58.6 µM
Luciferin 4-monooxygenase (Photinus pyralis), sequence (P08659 whole entry, looked up): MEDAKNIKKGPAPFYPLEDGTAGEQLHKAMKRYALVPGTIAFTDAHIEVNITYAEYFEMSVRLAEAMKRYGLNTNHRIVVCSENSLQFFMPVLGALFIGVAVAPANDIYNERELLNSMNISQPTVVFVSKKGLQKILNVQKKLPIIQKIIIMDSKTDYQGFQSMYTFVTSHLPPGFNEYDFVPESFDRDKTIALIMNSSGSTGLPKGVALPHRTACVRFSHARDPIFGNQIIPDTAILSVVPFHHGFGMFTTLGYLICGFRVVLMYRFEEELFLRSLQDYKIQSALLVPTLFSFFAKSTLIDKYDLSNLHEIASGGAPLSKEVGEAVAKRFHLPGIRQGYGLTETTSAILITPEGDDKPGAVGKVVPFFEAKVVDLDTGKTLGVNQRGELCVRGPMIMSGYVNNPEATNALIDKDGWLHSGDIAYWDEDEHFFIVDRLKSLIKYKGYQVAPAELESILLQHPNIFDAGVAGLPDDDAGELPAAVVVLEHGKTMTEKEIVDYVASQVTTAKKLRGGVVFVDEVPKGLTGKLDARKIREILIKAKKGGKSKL
How it was run: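 Counter-screen for direct inhibition of the luciferase enzyme by approved-drug library compounds, run at 10 nM enzyme in 50 mM Tris acetate (final). Luminescence was read within 5 min of enzyme-buffer addition and normalized to PTC124 versus DMSO (0%).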

[11] = S16 Schwann cell viability assay (CellTiter-Glo assay) (AID 624031); settings: S16 rat Schwann cells viability, 24 h; series mostly up to 57.5 µM;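 also: cellular ATP luminescence as a viability measure; plate controls were DMSO-treated cells for no effect and cell-free wells for full effect; nearly all actives have a fitted effect of over 70% in size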
How it was run: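 Luminescent ATP read-out (CellTiter-Glo) after 24 h compound exposure of native S16 rat Schwann cells at 37 °C. Signals were normalized between cell-free wells and DMSO-treated cells, set as 0% activity.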

[12] = S16 Schwann cell PMP22 intronic element firefly luciferase assay (AID 624032); settings: S16 rat Schwann cells, PMP22 element FLuc, 24 h; series mostly up to 57.5 µM;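 also: plate controls were DMSO for no effect and PTC124 positive control mean for full effect; nearly all actives have a fitted effect of over 30% in size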
How it was run: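 Rat S16 Schwann cells stably carrying a PMP22 intronic element-driven Fluc reporter were seeded overnight, then exposed to compounds for 24 h at 37 °C. Luminescence was normalized to PTC124 (positive control) and DMSO (0% activity).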

[13] = qHTS profiling for inhibitors of Plasmodium falciparum proliferation (AID 504749);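 also: 0% = DMSO vehicle and full inhibition = artemisinin control; nearly all actives have a fitted effect of over 60% in size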; settings: P. falciparum in erythrocytes, SYBR Green DNA, 72 h, at 28.7 µM (top of the series)
How it was run: (§1)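 Quantitative HTS: compounds pinned into medium, infected erythrocytes added (0.3% parasitemia, 2.5% hematocrit), 72 h culture at 37 C under 5% CO2. Saponin/Triton lysis with SYBR Green I, overnight RT, then fluorescence read.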

3D7 = assay: as above; settings: P. falciparum in erythrocytes, SYBR Green DNA, 72 h; series mostly up to 28.7 µM
How it was run: as §1

7G8 = assay: as above; settings: P. falciparum in erythrocytes, SYBR Green DNA, 72 h; series mostly up to 28.7 µM
How it was run: as §1

AA1029 = assay: as above; settings: P. falciparum in erythrocytes, SYBR Green DNA, 72 h; series mostly up to 28.7 µM
How it was run: as §1

AS120 = assay: as above; settings: P. falciparum in erythrocytes, SYBR Green DNA, 72 h; series mostly up to 28.7 µM
How it was run: as §1

ATS189 = assay: as above; settings: P. falciparum in erythrocytes, SYBR Green DNA, 72 h; series mostly up to 28.7 µM
How it was run: as §1

ATS95 = assay: as above; settings: P. falciparum in erythrocytes, SYBR Green DNA, 72 h; series mostly up to 28.7 µM
How it was run: as §1

C2A = assay: as above; settings: P. falciparum in erythrocytes, SYBR Green DNA, 72 h; series mostly up to 28.7 µM
How it was run: as §1

CP185 = assay: as above; settings: P. falciparum in erythrocytes, SYBR Green DNA, 72 h; series mostly up to 28.7 µM
How it was run: as §1

CP191 = assay: as above; settings: P. falciparum in erythrocytes, SYBR Green DNA, 72 h; series mostly up to 28.7 µM
How it was run: as §1

CP192 = assay: as above; settings: P. falciparum in erythrocytes, SYBR Green DNA, 72 h; series mostly up to 28.7 µM
How it was run: as §1

CP194 = assay: as above; settings: P. falciparum in erythrocytes, SYBR Green DNA, 72 h; series mostly up to 28.7 µM
How it was run: as §1

CP201 = assay: as above; settings: P. falciparum in erythrocytes, SYBR Green DNA, 72 h; series mostly up to 28.7 µM
How it was run: as §1

CP203 = assay: as above; settings: P. falciparum in erythrocytes, SYBR Green DNA, 72 h; series mostly up to 28.7 µM
How it was run: as §1

CP211 = assay: as above; settings: P. falciparum in erythrocytes, SYBR Green DNA, 72 h; series mostly up to 28.7 µM
How it was run: as §1

CP215 = assay: as above; settings: P. falciparum in erythrocytes, SYBR Green DNA, 72 h; series mostly up to 28.7 µM
How it was run: as §1

CP217 = assay: as above; settings: P. falciparum in erythrocytes, SYBR Green DNA, 72 h; series mostly up to 28.7 µM
How it was run: as §1

CP237 = assay: as above; settings: P. falciparum in erythrocytes, SYBR Green DNA, 72 h; series mostly up to 28.7 µM
How it was run: as §1

CP238 = assay: as above; settings: P. falciparum in erythrocytes, SYBR Green DNA, 72 h; series mostly up to 28.7 µM
How it was run: as §1

CP247 = assay: as above; settings: P. falciparum in erythrocytes, SYBR Green DNA, 72 h; series mostly up to 28.7 µM
How it was run: as §1

CP250 = assay: as above; settings: P. falciparum in erythrocytes, SYBR Green DNA, 72 h; series mostly up to 28.7 µM
How it was run: as §1

CP252 = assay: as above; settings: P. falciparum in erythrocytes, SYBR Green DNA, 72 h; series mostly up to 28.7 µM
How it was run: as §1

CP256 = assay: as above; settings: P. falciparum in erythrocytes, SYBR Green DNA, 72 h; series mostly up to 28.7 µM
How it was run: as §1

C[C@]12CC[C@H]3c4ccc(O)cc4CC[C@@H]3[C@H]1CC[C@@H]2OP(=O)(O)O
inactive: Potency [1] > 11.4 µM | activity change, negative = inhibition [2] -3.92% | activity change, negative = inhibition [3] 9.37% | activity, negative = inhibition [4] 2.17% | Potency [5] | Potency [6] | activation [7] 11.8% | outcome [8] | Potency [9] | outcome [10] | Potency [11] | Potency [12] | activity, negative = inhibition ([13]; parasite line A) 12.7% | activity, negative = inhibition ([13]; parasite line B) 13.6% | Potency (3D7) | Potency (7G8) | Potency (AA1029) | Potency (AS120) | Potency (ATS189) | Potency (ATS95) | Potency (C2A) | Potency (CP185) | Potency (CP191) | Potency (CP192) | Potency (CP194) | Potency (CP201) | Potency (CP203) | Potency (CP211) | Potency (CP215) | Potency (CP217) | Potency (CP237) | Potency (CP238) | Potency (CP247) | Potency (CP250) | Potency (CP252) | Potency (CP256)

— PubChem BioAssay (NCATS)
